In PubChem BioAssay (NCATS):
Inconclusive results are not listed. Active and inactive are the calls of the source. Calls come from the whole dose curve; as a rule, active = well fitted inhibition curve with a large enough effect; inconclusive = small, poorly fitted or top-dose-only effect; inactive = flat fitted curve, though single readings scatter.

Biological target: DNA repair nuclease/redox regulator APEX1 (Homo sapiens) (UniProt P27695)
Experiment: qHTS Validation Assay for Inhibitors of the Human Apurinic/apyrimidinic Endonuclease 1 (APE1) (AID 1705;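 note: TAMRA fluorescence gain over two minutes as APE1 cuts a quenched THF abasic duplex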)
Conditions: purified APE1 endonuclease activity, fluorescence, titration; series mostly up to 57.1 µM; activity change, negative = inhibition: at the top concentration
Source text: Assay Provider: David M. Wilson, III, National Institute on Aging, NIH
Screening Center PI: Austin, C.P.
Screening Center: NIH Chemical Genomics Center [NCGC]
The apurinic/apyrimidinic endonuclease APE1 is the primary mammalian enzyme responsible for the removal of abasic (or AP) sites in DNA and functions centrally in the base excision DNA repair (BER) pathway. […] Thus, targeting APE1 could improve the efficacy of current treatment paradigms by promoting selective sensitization or protection of diseased and normal cells, respectively.
Inhibition of APE1 activity was screened by utilizing double-stranded short substrate containing tetrahydrofuran (THF) abasic site labeled with rhodamine-type fluorophore (TAMRA) at the 5'-end and with non-fluorescent Black Hole Quencher-2 (BHQ-2) at the opposing 3'-end. An increase in the fluorescence intensity due to incision of the abasic site by APE1 was used to measure the enzyme activity.
1. Substrate: 50 nM final concentration of TAMRA/BHQ-2 substrate dispensed throughout the plate.
2. Enzyme: […] nM APE1 final concentration in columns 1, 2, 5-48. Column 1 is neutral (100% activity)
3. Control: Pintool transfer of control inhibitor NSC-13755 to column 2 of all assay plates. Two-fold, 16 pt dilution in duplicate to produce final concentrations in the […] uM - […] nM range.
3. Buffer columns in columns 3 and 4 were used as negative control (no enzyme).
Three uL of enzyme were dispensed to 1536-well Greiner black solid bottom plates. Compounds (23 nL) were transferred via Kalypsys pintool. The plates were incubated for 15 min at room temperature, and then 1 uL of substrate solution was added to start the reaction. The plates were immediately transferred into ViewLux High-throughput CCD imager (Perkin-Elmer) in order to measure the reaction progress in kinetic mode (three reads every 60 seconds) using 525 nm excitation and 598 nm emission fluorescence protocol. The fluorescence intensity difference between the third and the first time points was used to compute reaction progress.
% is set by controls: 0 for no effect and ±100 for the full control effect.

DNA repair nuclease/redox regulator APEX1 (Homo sapiens), sequence (P27695 whole entry, looked up): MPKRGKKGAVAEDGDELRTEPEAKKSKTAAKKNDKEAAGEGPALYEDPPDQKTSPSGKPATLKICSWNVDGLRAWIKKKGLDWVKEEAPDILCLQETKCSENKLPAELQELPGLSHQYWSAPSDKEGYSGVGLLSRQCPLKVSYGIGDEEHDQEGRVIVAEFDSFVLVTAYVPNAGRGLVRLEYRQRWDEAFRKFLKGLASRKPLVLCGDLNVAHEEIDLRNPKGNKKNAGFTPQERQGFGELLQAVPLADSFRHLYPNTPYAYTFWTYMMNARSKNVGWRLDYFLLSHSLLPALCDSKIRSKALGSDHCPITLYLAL

SMILES | activity change, negative = inhibition | Potency
O=C1CC2(CCCC2)CC(=O)N1CCCCN1CCN(c2ncccn2)CC1 | -4.67% (inactive) | –
COc1ccc([C@@H]2Sc3ccccc3N(CCN(C)C)C(=O)[C@@H]2OC(C)=O)cc1 | 0.646% (inactive) | –
CCCNC(C)C(=O)Nc1ccccc1C (stereo not given) | 6.54% (inactive) | –
OCCN1CCN(CCCN2c3ccccc3C=Cc3ccccc32)CC1 | – | inactive
COCC(=O)O[C@]1(CCN(C)CCCc2nc3ccccc3[nH]2)CCc2cc(F)ccc2[C@@H]1C(C)C | -3.04% (inactive) | –
COCCc1ccc(OCC(O)CNC(C)C)cc1 (stereo not given) | -0.238% (inactive) | –
O=C(O)CN(CCOCCOCCN(CC(=O)O)CC(=O)O)CC(=O)O | 1.4% (inactive) | –
COc1cc2c(cc1OC)-c1cc(=Nc3c(C)cc(C)cc3C)n(C)c(=O)n1CC2 | -4.6% (inactive) | –
Cc1ccc(=O)n(-c2ccccc2)c1 | 9.4% (inactive) | –
CCN(CC)CCNC(=O)c1cc(S(C)(=O)=O)ccc1OC | -20.9% (inactive) | –
COc1cc(C(=O)OCCCN2CCCN(CCCOC(=O)c3cc(OC)c(OC)c(OC)c3)CC2)cc(OC)c1OC | 4.45% (inactive) | –
NC(Cc1ccc(Cl)cc1)C(=O)O (stereo not given) | 4.59% (inactive) | –
Cc1nnc(SCC2=C(C(=O)O)N3C(=O)[C@@H](NC(=O)Cn4cnnn4)[C@H]3SC2)s1 | 8.12% (inactive) | –
NC(=O)N1c2ccccc2C=Cc2ccccc21 | -16.4% (inactive) | –
O=C(O)CN(CCN(CC(=O)O)CC(=O)O)CCN(CC(=O)O)CC(=O)O | 1.59% (inactive) | –
O=C(O)CP(=O)(O)O | -3.55% (inactive) | –
Cc1nc2c([nH]1)c(=O)n(C)c(=O)n2Cc1ccco1 | 2.53% (inactive) | –
COCCCC/C(=N\OCCN)c1ccc(C(F)(F)F)cc1 | -0.484% (inactive) | –
CCCCNC(=O)NS(=O)(=O)c1ccc(C)cc1 | 9.99% (inactive) | –
CCN(Cc1ccncc1)C(=O)C(CO)c1ccccc1 (stereo not given) | -9.19% (inactive) | –

SMILES | activity change, negative = inhibition | Potency
COc1cc(Cc2cnc(N)nc2N)cc(OC)c1OC | -3.89% (inactive) | –
C[C@]12C=CC(=O)C=C1CC[C@H]1[C@@H]3C[C@@H](O)[C@](O)(C(=O)CO)[C@@]3(C)C[C@H](O)[C@@]12F | -5.97% (inactive) | –
OC(CCN1CCCCC1)(c1ccccc1)C1CCCCC1 (stereo not given) | 4.53% (inactive) | –
OCCN1CCN(CC/C=C2/c3ccccc3Sc3ccc(C(F)(F)F)cc32)CC1 | 8.61% (inactive) | –
CC(=O)Nc1nnc(S(N)(=O)=O)s1 | -2.75% (inactive) | –
C(=C\c1ccccc1)/CN1CCN(C(c2ccccc2)c2ccccc2)CC1 | -5.5% (inactive) | –
CCO/C([O-])=N/c1c[n+](N2CCOCC2)no1 | 6.86% (inactive) | –
CCN1CCC[C@H]1CNC(=O)c1c(O)c(Cl)cc(Cl)c1OC | 3.59% (inactive) | –
C[C@H](CS)C(=O)N1CCC[C@H]1C(=O)O | -2.98% (inactive) | –
CCN(CC)CCOCCOC(=O)C1(c2ccccc2)CCCC1 | 1.41% (inactive) | –
CCn1ccnc1CC1COc2ccccc2O1 (stereo not given) | -0.9% (inactive) | –
CN(C)C/C=C(/c1ccc(Br)cc1)c1cccnc1 | 13.1% (inactive) | –
CCOC(=O)c1cnc2c(cnn2CC)c1NN=C(C)C | 2.78% (inactive) | –
CCNC(=O)N1CCN(CCCC(c2ccc(F)cc2)c2ccc(F)cc2)CC1 | -5.16% (inactive) | –
c1cnc(N2CCN(Cc3ccc4c(c3)OCO4)CC2)nc1 | 10.8% (inactive) | –
CN(C)C(=O)Oc1cccc([N+](C)(C)C)c1 | 3.26% (inactive) | –
Nc1c2c(nc3ccccc13)CCCC2O (stereo not given) | 0.82% (inactive) | –
CSc1ccc(C(=O)c2[nH]c(=O)[nH]c2C)cc1 | -10.8% (inactive) | –
Cc1nc2ccccn2c(=O)c1CCN1CCC(C(=O)c2ccc(F)cc2)CC1 | 5.11% (inactive) | –
CCCOc1ccccc1-c1nc2n[nH]nc2c(=O)[nH]1 | -5.03% (inactive) | –
